Source: PubChem BioAssay AID1159580 (chemical genetic matrix, 2015)
Hit rate of the full screen: of about 5,500 compounds, about 2,000 (36%) were called active. Inconclusive results (about 18%) are left out. Cut-off read from the data, not from the text of the source: active = normalized growth mostly below about 0.91 (no sharp cut-off); inconclusive = no clear call, values can overlap the other calls; inactive = mostly above about 0.92. This is one part of the list.

Assay: chemical genetic growth profiling, strain panel (AID 1159580);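 note: tested at 20 µM; growth read once vehicle control cultures reached saturation at 30 °C; 1 = growth at the plate median or of vehicle wells; lower values mean less growth of the strain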
Details: S. cerevisiae deletion strains, growth OD

Measured: normalized growth

OC[C@H]1O[C@@H](n2cnc3c(Nc4ccccc4)ncnc32)C(O)[C@H]1O (some centres not stated)
inactive: locus YAL040C, strain CLN3, hits give low values 0.966 | locus YCL061C, strain MRC1 (second series), hits give low values 0.999 | locus YDR363W, strain ESC2, hits give low values 0.908 | locus YER002W, strain NOP16, hits give low values 0.977 | locus YJR075W, strain HOC1, hits give low values 1.01 | locus YMR307W, strain GAS1, hits give low values 1.02 | locus YNL128W, strain TEP1, hits give low values 0.987 | locus YNL175C, strain NOP13, hits give low values 0.98 | locus YNL197C, strain WHI3, hits give low values 0.963 | locus YNL224C, strain SQS1, hits give low values 0.979 | locus YNL322C, strain KRE1, hits give low values 1.02 | locus YOR083W, strain WHI5 (second series), hits give low values 0.96
